In article PMC7826789 (International Journal of Molecular Sciences, 2021):

Experiments:
Details in all cases: Compound Concentration (nM):1000
[1] = system: STK33
[2] = system: STK35
[3] = system: STK36
[4] = system: STK39
[5] = system: SYK
[6] = system: SgK110
[7] = system: T1, TAK1
T1 construct: gene MAP3K7

[8] = system: TAOK1
[9] = system: TAOK2
[10] = system: TAOK3
[11] = system: TBK1
[12] = system: TEC
[13] = system: TESK1
[14] = system: TGFBR1
[15] = system: TGFBR2
[16] = system: TIE1
[17] = system: T2, TIE2
T2 construct: gene TEK

[18] = system: TLK1
[19] = system: TLK2
[20] = system: TNIK
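Note: KINOMEscan scanMAX binding as percent activity remaining versus control; lower means stronger binding.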

## Nc1ncnc2occ(-c3ccc(NC(=O)Nc4cc(C(F)(F)F)ccc4F)cc3)c12 [GW770249X]
[1]
  Percent Control: 11%
[2]
  Percent Control: 95%
[3]
  Percent Control: 100%
[4]
  Percent Control: 100%
[5]
  Percent Control: 38%
[6]
  Percent Control: 100%
[7]
  Percent Control: 3.2%
[8]
  Percent Control: 75%
[9]
  Percent Control: 67%
[10]
  Percent Control: 74%
[11]
  Percent Control: 100%
[12]
  Percent Control: 100%
[13]
  Percent Control: 100%
[14]
  Percent Control: 100%
[15]
  Percent Control: 100%
[16]
  Percent Control: 2.6%
[17]
  Percent Control: 3.8%
[18]
  Percent Control: 100%
[19]
  Percent Control: 100%
[20]
  Percent Control: 59%

## COc1cc(/C=N/Nc2ncnc3[nH]ncc23)ccc1O [GW578748X]
[1]
  Percent Control: 95%
[2]
  Percent Control: 100%
[3]
  Percent Control: 57%
[4]
  Percent Control: 60%
[5]
  Percent Control: 51%
[6]
  Percent Control: 100%
[7]
  Percent Control: 32%
[8]
  Percent Control: 51%
[9]
  Percent Control: 80%
[10]
  Percent Control: 77%
[11]
  Percent Control: 50%
[12]
  Percent Control: 100%
[13]
  Percent Control: 94%
[14]
  Percent Control: 100%
[15]
  Percent Control: 87%
[16]
  Percent Control: 100%
[17]
  Percent Control: 100%
[18]
  Percent Control: 86%
[19]
  Percent Control: 76%
[20]
  Percent Control: 94%

## COc1cccc(-c2c[nH]c3c(N/N=C/c4ccncc4)ncnc23)c1 [GW814408X]
[1]
  Percent Control: 84%
[2]
  Percent Control: 100%
[3]
  Percent Control: 11%
[4]
  Percent Control: 100%
[5]
  Percent Control: 72%
[6]
  Percent Control: 87%
[7]
  Percent Control: 100%
[8]
  Percent Control: 11%
[9]
  Percent Control: 51%
[10]
  Percent Control: 32%
[11]
  Percent Control: 71%
[12]
  Percent Control: 90%
[13]
  Percent Control: 97%
[14]
  Percent Control: 55%
[15]
  Percent Control: 100%
[16]
  Percent Control: 96%
[17]
  Percent Control: 100%
[18]
  Percent Control: 84%
[19]
  Percent Control: 100%
[20]
  Percent Control: 51%

## COC(=O)Nc1nc2ccc(Oc3ccc(NC(=O)Nc4cc(C(F)(F)F)ccc4F)cc3)cc2s1.Cl [GW693917A]
[1]
  Percent Control: 44%
[2]
  Percent Control: 86%
[3]
  Percent Control: 100%
[4]
  Percent Control: 87%
[5]
  Percent Control: 98%
[6]
  Percent Control: 100%
[7]
  Percent Control: 5.8%
[8]
  Percent Control: 84%
[9]
  Percent Control: 86%
[10]
  Percent Control: 93%
[11]
  Percent Control: 69%
[12]
  Percent Control: 78%
[13]
  Percent Control: 77%
[14]
  Percent Control: 100%
[15]
  Percent Control: 92%
[16]
  Percent Control: 3.1%
[17]
  Percent Control: 0.6%
[18]
  Percent Control: 87%
[19]
  Percent Control: 100%
[20]
  Percent Control: 74%

## COc1cc(N2CCN(C(C)C)CC2)ccc1Nc1nc(Nc2ccc(F)cc2C(=O)NC[C@@H](O)CO)c2cc[nH]c2n1 [GSK1392956A]
[1]
  Percent Control: 1.5%
[2]
  Percent Control: 100%
[3]
  Percent Control: 100%
[4]
  Percent Control: 65%
[5]
  Percent Control: 92%
[6]
  Percent Control: 100%
[7]
  Percent Control: 100%
[8]
  Percent Control: 67%
[9]
  Percent Control: 100%
[10]
  Percent Control: 100%
[11]
  Percent Control: 100%
[12]
  Percent Control: 100%
[13]
  Percent Control: 92%
[14]
  Percent Control: 100%
[15]
  Percent Control: 100%
[16]
  Percent Control: 100%
[17]
  Percent Control: 100%
[18]
  Percent Control: 83%
[19]
  Percent Control: 92%
[20]
  Percent Control: 72%

## COc1cccc(-n2ncc3c(N/N=C/c4ccncc4)ncnc32)c1 [GW784752X]
[1]
  Percent Control: 100%
[2]
  Percent Control: 100%
[3]
  Percent Control: 96%
[4]
  Percent Control: 100%
[5]
  Percent Control: 79%
[6]
  Percent Control: 100%
[7]
  Percent Control: 97%
[8]
  Percent Control: 39%
[9]
  Percent Control: 97%
[10]
  Percent Control: 91%
[11]
  Percent Control: 100%
[12]
  Percent Control: 100%
[13]
  Percent Control: 85%
[14]
  Percent Control: 36%
[15]
  Percent Control: 100%
[16]
  Percent Control: 100%
[17]
  Percent Control: 100%
[18]
  Percent Control: 89%
[19]
  Percent Control: 93%
[20]
  Percent Control: 97%

## COc1ccc2cc(-c3c(-c4ccncc4)nc(-c4ccc(S(C)(=O)=O)cc4C)n3C)ccc2c1 [SB-633825]
[1]
  Percent Control: 89%
[2]
  Percent Control: 57%
[3]
  Percent Control: 82%
[4]
  Percent Control: 66%
[5]
  Percent Control: 78%
[6]
  Percent Control: 85%
[7]
  Percent Control: 80%
[8]
  Percent Control: 84%
[9]
  Percent Control: 77%
[10]
  Percent Control: 74%
[11]
  Percent Control: 65%
[12]
  Percent Control: 66%
[13]
  Percent Control: 91%
[14]
  Percent Control: 9.7%
[15]
  Percent Control: 86%
[16]
  Percent Control: 3.8%
[17]
  Percent Control: 2.4%
[18]
  Percent Control: 94%
[19]
  Percent Control: 100%
[20]
  Percent Control: 54%

## CN1CCN(C(=O)c2ccc(NC(=O)Nc3ccc(N(C)c4ccnc(Nc5ccc(CS(C)(=O)=O)cc5)n4)cc3)cc2)CC1.Cl [GW830263A]
[1]
  Percent Control: 92%
[2]
  Percent Control: 71%
[3]
  Percent Control: 37%
[4]
  Percent Control: 79%
[5]
  Percent Control: 34%
[6]
  Percent Control: 89%
[7]
  Percent Control: 25%
[8]
  Percent Control: 71%
[9]
  Percent Control: 76%
[10]
  Percent Control: 83%
[11]
  Percent Control: 55%
[12]
  Percent Control: 100%
[13]
  Percent Control: 100%
[14]
  Percent Control: 88%
[15]
  Percent Control: 26%
[16]
  Percent Control: 8.3%
[17]
  Percent Control: 41%
[18]
  Percent Control: 86%
[19]
  Percent Control: 100%
[20]
  Percent Control: 23%

## NS(=O)(=O)c1ccc(Nc2ncc(-c3ccccc3)o2)cc1 [GW572399X]
[1]
  Percent Control: 100%
[2]
  Percent Control: 100%
[3]
  Percent Control: 100%
[4]
  Percent Control: 100%
[5]
  Percent Control: 93%
[6]
  Percent Control: 100%
[7]
  Percent Control: 100%
[8]
  Percent Control: 72%
[9]
  Percent Control: 97%
[10]
  Percent Control: 86%
[11]
  Percent Control: 100%
[12]
  Percent Control: 99%
[13]
  Percent Control: 100%
[14]
  Percent Control: 100%
[15]
  Percent Control: 100%
[16]
  Percent Control: 100%
[17]
  Percent Control: 100%
[18]
  Percent Control: 63%
[19]
  Percent Control: 47%
[20]
  Percent Control: 52%

## COc1cc2ncnc(Nc3ccc4c(cnn4Cc4ccccc4)c3)c2cc1OC.Cl [GW282449A]
[1]
  Percent Control: 98%
[2]
  Percent Control: 100%
[3]
  Percent Control: 100%
[4]
  Percent Control: 100%
[5]
  Percent Control: 77%
[6]
  Percent Control: 100%
[7]
  Percent Control: 100%
[8]
  Percent Control: 100%
[9]
  Percent Control: 100%
[10]
  Percent Control: 100%
[11]
  Percent Control: 100%
[12]
  Percent Control: 83%
[13]
  Percent Control: 100%
[14]
  Percent Control: 100%
[15]
  Percent Control: 100%
[16]
  Percent Control: 100%
[17]
  Percent Control: 100%
[18]
  Percent Control: 100%
[19]
  Percent Control: 100%
[20]
  Percent Control: 100%
